Test results: PubChem BioAssay
Active and inactive are the calls of the source. The rule behind the calls is not given here.

assay: inhibition of PAO1 biofilm formation – strain PAO1, LB-PBS medium, absorbance 600 nm, primary screen (AID 1176); note: test concentration not given here; settings: P. aeruginosa PAO1 growth/biofilm, A600, 12 h; higher = more signal

z-score, inactive:
COCC(=C=CC[C@@H](O)c1ccccc1OCCO)CCO 0.0356
CC1CC/C=C\[C@H]2OC34C=CCN(C(C)C)C(=O)[C@H]3N(CCCO)C(=O)[C@@H]4C2C(=O)O1 (stereo not given in full) -0.91
Cn1cccc1C(O)C1C=CC2C(=O)NC(=O)C2N1Nc1ccccn1 (stereo not given) 0.543
CCCC[C@H]1OB(O)C[C@H]2C1=C(C)C[C@H]1C(=O)N(C)C(=O)[C@H]12 0.4
Cc1ccc(S[C@]2(C(=O)NCC(F)(F)F)CC(=O)N(Cc3ccccc3Cl)[C@@H]2c2ccc(CO)cc2I)cc1 0.0214
CC(C)NC(=O)[C@@H]1c2ccccc2C(=O)N(CC23CC4CC(CC(C4)C2)C3)[C@H]1c1ccc(CO)cc1 0.553
CCc1cccc(NC(=O)O[C@H]2[C@H](OC(=O)Nc3ccc4c(c3)OCO4)[C@@H](OC(=O)Nc3ccc4c(c3)OCO4)[C@@H](OC)O[C@@H]2CO)c1 0.745
CC(C)OC(=O)C=C1C[C@@H](c2ccc(C#N)cc2)O[C@@H](c2ccc(C#N)cc2)O1 -0.281
COC(=O)C1=CCC(c2cccc(Cl)c2)O1 (stereo not given) 0.216
CCCC[C@@H](O)C1=C(C)C[C@H]2C(=O)N(Cc3ccccc3)C(=O)[C@H]2[C@H]1CO 0.27
